Drawing on PubChem BioAssay (NCI), this text covers growth for 9 molecules.

Experiment in all cases: NCI-60 one-dose screen, 48 h (100 = growth as untreated, 0 = no growth, -100 = all killed)
What all share (settings): 10 µM unless noted

The subject of experiment [1] is HCT-15 colon.
Experiment [2] deals with SNB-75 CNS.
Experiment [3] has as its system SNB-19 CNS.
The subject of experiment [4] is U251 CNS.
Experiment [5] has as its system PC-3 prostate.
Experiment [6] relates to SK-MEL-5 melanoma.
Experiment [7] relates to UACC-62 melanoma.
For experiment [8], the system named is LOX IMVI melanoma.
The subject of experiment [9] is SK-MEL-28 melanoma.
Experiment [10] has as its system SK-MEL-2 melanoma.
Experiment [11] has as its system EKVX NSCLC.
Experiment [12] concerns SN12C renal.
The subject of experiment [13] is UO-31 renal.
Experiment [14] deals with TK-10 renal.
Experiment [15] relates to ACHN renal.
The subject of experiment [16] is CAKI-1 renal.
In experiment [17] the test system is A498 renal.
The test system of experiment [18] is CCRF-CEM leukemia.
The subject of experiment [19] is MOLT-4 leukemia.

Structures are written as SMILES. About 83,000 compounds went through this panel and 20% of them were active in at least one assay; those are over-represented in the sample as a whole.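 For each line, cells grew in 96-well plates with the test compound present at a single concentration for 48 hours.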 Values without a mark were called inactive. Active and inactive are the calls of the source. Rule for the calls: active = growth percent below 10; inactive = the rest.

On to `C=CCn1c(-c2nc3ccc(C(=C(C#N)C#N)c4ccccc4)cc3[nH]2)cc2cc(Br)ccc21`, for which the growth in experiment [1] was 30.4%; in [2], 89.3%; in [3], 70.8%; in experiment [4], 51.9%; in experiment [5], 31.5%; in experiment [6], 55.9%. Further, the growth in [7] was 39.5%; in experiment [8] it was 36.4%; in experiment [9] it was 82.9%; in [10] it was 96.7%; in experiment [11], 42.9%; in experiment [12], 69%. In addition, the growth in experiment [13] is 51.9%; in experiment [14], 94%; in experiment [15], 55.6%; in experiment [16], 48.8%; in [17], 87.7%; in experiment [18] it was 50.5%. Further, in experiment [19], the growth is 36.4%.

On to `O=C1Nc2ccccc2/C1=C/c1ccc(COCC2CO2)n1-c1ccc(O)cc1` (stereo unspecified), for which the growth is 107% in experiment [1]; 95.1% in [2]; 97.7% in experiment [3]; 99.4% in experiment [4]; 101% in experiment [5]; 101% in [6]. Besides, the growth in experiment [7] is 96%; in [8] it was 79.6%; in experiment [9], 106%; in experiment [10], 101%; in [11] it was 102%; in experiment [12] it was 105%. Moreover, the growth was 89.7% in experiment [13]; 104% in [14]; 97% in experiment [15]; 98.3% in [16]; 115% in [17]; 89.2% in [18]. Moreover, the growth in experiment [19] is 98.8%.

Take `C=C(C)[C@@H]1CC[C@]2(COCCCNCCC#N)CC[C@]3(C)[C@H](CC[C@@H]4[C@@]5(C)CC[C@H](OCCCNCCC#N)C(C)(C)[C@@H]5CC[C@]43C)[C@@H]12`: the growth in [1] is 47%; in experiment [2], 54.4%; in experiment [3] it was 83.5%; in [4], 70.9%; in experiment [5] it was 42.5%; in [6] it was 15%. The growth was 69.1% in [7]; -1.84% (active) in experiment [8]; 90.5% in [9]; 93.7% in [10]; 36.1% in [11]; 52% in [12]. Besides, the growth was 41.3% in experiment [13]; 74.9% in experiment [14]; 65.3% in [15]; 34.8% in experiment [16]; 43.3% in [17]; 28.2% in [19].

Regarding `NC(=O)c1cccc(C#CCNC[C@H]2C[C@@H](n3ccc4c(Cl)ncnc43)[C@H](O)[C@@H]2O)c1`, the growth is 107% in experiment [1]; 87.7% in [2]; 102% in experiment [3]; 100% in experiment [4]; 102% in [5]; 101% in experiment [6]. The growth was 96.1% in experiment [7]; 101% in experiment [8]; 102% in experiment [9]; 104% in experiment [10]; 106% in [11]; 99.5% in experiment [12]. Besides, the growth was 92.4% in experiment [13]; 97.3% in [14]; 106% in experiment [15]; 94.4% in experiment [16]; 94.7% in experiment [17]; 102% in experiment [18]. Further, the growth in [19] is 114%.

For `O=C1[C@@H]2Cc3c([nH]c4ccccc34)[C@H](c3c(Cl)cccc3Cl)N2C(=O)CN1C1CCN(CC2CCCCC2)CC1`, the growth is 7% (active) in experiment [1]; 103% in experiment [2]; 71.5% in experiment [3]; 42.8% in [4]; 20.6% in experiment [5]; 50.4% in [6]. For the same molecule, the growth in experiment [7] was 79.5%; in [8] it was -81.1% (active); in experiment [9] it was 93.9%; in experiment [10], 105%; in [12] it was 61.4%; in experiment [13], 69.7%. Further, the growth in [14] was 139%; in experiment [15], 51.3%; in experiment [16] it was 76.7%; in [17], 87.1%; in experiment [19], 19.5%.

Consider `COc1cc2c(cc1OC)C(Sc1ccc(F)cc1)c1c(nc(N)c(C#N)c1N)O2` (stereo unspecified), for which the growth in experiment [1] is -70.7% (active); in experiment [2], 52.9%; in experiment [3], -82.5% (active); in [4], -77.5% (active); in [5], -84% (active); in experiment [6], -82.5% (active). In addition, the growth in [7] is -74.2% (active); in [8], -91.1% (active); in experiment [9], -71.9% (active); in [10] it was -6.24% (active); in experiment [11] it was -86.6% (active); in experiment [12], -86.5% (active). Further, the growth in [13] was -98.1% (active); in experiment [14], -30.1% (active); in experiment [15] it was -99.3% (active); in [16], -58.4% (active); in experiment [17] it was -42.8% (active); in experiment [18] it was -13.6% (active). In addition, the growth in experiment [19] is 0.279% (active).

With `c1n[nH]cc1-c1nc2ccc3[nH]ncc3c2c2c1CCCC2`, the growth in [1] was 12.7%; in experiment [2], 7.62% (active); in [3], 23.1%; in [4] it was 30.1%; in [5], 23.1%; in experiment [6], 16.1%. Further, the growth in [7] was -0.281% (active); in experiment [8] it was 18.8%; in [9], 18.3%; in experiment [10], -20.7% (active); in [11], 42.1%; in experiment [12], 15.1%. The growth in experiment [13] was 11.9%; in experiment [14], 15.1%; in experiment [15] it was 10.8%; in experiment [16], 0.509% (active); in experiment [17], -14.2% (active); in experiment [18], 28.1%. The growth in [19] is 24.6%.

For `Oc1cccc2ccc(-c3nnc(SCc4ccc(O)c5ncccc45)n3-c3ccccc3)nc12`, the growth in experiment [1] is 16.5%; in experiment [2] it was 9.14% (active); in experiment [3], 9.4% (active); in [4] it was 8.21% (active); in [5], 12.4%; in experiment [6], -31.1% (active). The growth in experiment [7] was -4.13% (active); in experiment [8], 5.48% (active); in experiment [9] it was 22%; in experiment [11], 15.3%; in experiment [12] it was 20%; in [13], -22.8% (active). Moreover, the growth in experiment [14] was 14.2%; in [15], 7.49% (active); in experiment [16], 18.1%; in experiment [17], 31.5%; in [18], 11.6%; in [19], 12.2%.

For the molecule `Cc1ccc(-n2cc(/C=N/NC(=O)c3nc(N)n[nH]3)c(-c3ccc(S(C)(=O)=O)cc3)n2)cc1`, the growth in [1] was 86.4%; in experiment [2], 92.2%; in experiment [3] it was 97.4%; in experiment [5], 96.8%; in experiment [6], 103%; in experiment [7] it was 88.5%. Moreover, the growth in [8] was 90.2%; in experiment [9], 101%; in experiment [10], 103%; in experiment [11], 92.9%; in experiment [12] it was 96.6%; in [13] it was 92.6%. Besides, the growth in [14] was 119%; in [15], 101%; in [16], 92.6%; in experiment [17], 97.6%; in experiment [18] it was 84%; in [19], 97.9%.
